# Source: PubChem BioAssay (NCATS)
# Records with an inconclusive call do not appear. A number with no mark means an inactive call. The source made the active and inactive calls. The call rests on the fitted dose curve; in most records, active means well fitted inhibition curve with a large enough effect; inconclusive means small, poorly fitted or top-dose-only effect; inactive means flat fitted curve, though single readings scatter.
# Biological target: Luciferin 4-monooxygenase (Photinus pyralis) (UniProt P08659)
# Sequence (P08659 whole entry, looked up): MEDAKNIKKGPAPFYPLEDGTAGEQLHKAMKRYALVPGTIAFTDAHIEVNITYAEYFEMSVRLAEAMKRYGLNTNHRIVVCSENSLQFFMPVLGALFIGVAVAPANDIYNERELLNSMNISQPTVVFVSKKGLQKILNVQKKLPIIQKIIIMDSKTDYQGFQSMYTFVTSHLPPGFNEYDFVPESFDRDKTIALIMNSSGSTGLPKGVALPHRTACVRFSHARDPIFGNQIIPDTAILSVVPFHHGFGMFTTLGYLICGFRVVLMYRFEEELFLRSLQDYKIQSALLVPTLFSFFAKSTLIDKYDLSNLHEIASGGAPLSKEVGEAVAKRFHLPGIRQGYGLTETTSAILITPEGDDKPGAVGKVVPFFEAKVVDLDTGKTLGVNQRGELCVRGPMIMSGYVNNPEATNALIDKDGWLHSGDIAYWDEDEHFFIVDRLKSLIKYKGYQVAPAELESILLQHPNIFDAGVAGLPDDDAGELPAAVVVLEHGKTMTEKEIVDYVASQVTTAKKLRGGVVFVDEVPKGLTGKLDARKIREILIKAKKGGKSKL
# Test: Biochemical firefly luciferase enzyme assay for NPC (AID 624030); further: nearly all actives have a fitted effect of over 70% in size;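 on activity change, negative = inhibition: 0% = DMSO and -100% = full luciferase inhibition by PTC124 control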
# Settings: purified P. pyralis luciferase, luminescence, 5 min; series mostly up to 58.6 µM; activity change, negative = inhibition: at the top concentration
# Description: Charcot-Marie-Tooth-Association [CMTA] National Center for Advancing Translational Sciences [NCATS] Charcot-Marie-Tooth (CMT) disease was first characterized by Jean-Martin Charcot and Pierre Marie in France and, independently, by Howard Henry Tooth in England in 1886. CMT is one of the most common inherited neurological diseases, affecting approximately 1 in 2,500 Americans. […] The most prevalent type of CMT is known as CMT1A and caused by a duplication of the PMP22 gene which leads to over-expression of this protein. PMP22 is a glycosylated intrinsic membrane protein accounting for 2-5% of the myelin protein content, and its over-expression results in demyelination and subsequently axonal loss. A pair of cellular transcription-based assays was developed in the S16 rat Schwann cell lines (Hai, M., et al., 2002) stably transfected with orthogonal reporters - firefly luciferase (Fluc) and beta-lactamase (beta-Lac) - whose expression is driven by an intronic regulatory element of the PMP22 gene (Jones, E.A., et al., 2011) to recapitulate endogenous expression of PMP22. A comprehensive library of approved drugs, the NCGC Pharmaceutical Collection (Huang, R., et al., 2011), was screened in the cross-validating platform of the orthogonal reporter assays to identify drug modulators inhibitory towards PMP22 expression. A set of counter-screens was devised to address non-specific activity of the library. An ATP-dependent CellTiter-Glo assay (developed by Promega Corp) was utilized to control cell viability. In addition, biochemical Fluc enzyme assay was performed to assess direct inhibition of the Fluc enzymatic activity. References Hai, M., Muja, N., DeVries, G.H., Quarles, R.H. and Patel, P.I. Comparative analysis of Schwann cell lines as model systems for myelin gene transcription studies. J Neurosci Res, 2002. 69(4): pp 497-508 Huang, R., Southall, N., Wang, Y., Yasgar A., Shinn P., Jadhav, A. , Nguyen, D.-T. and Austin, C.P., The NCGC pharmaceutical collection: a comprehensive resource of clinically approved drugs enabling repurposing and chemical genomics. Sci Transl Med, 2011. 3(80): p. 80ps16.
# Compounds were transferred to the plates in 23nl, and one microliter/well luciferase enzyme-buffer solution (10 nM P. pyralis luciferase and 50 mM Tris Acetate final concentrations) was dispensed yielding a final reaction volume of […]. Luciferase luminescence was measured by a ViewLux plate reader within 5 minutes of enzyme-buffer addition. The % activity was determined by normalizing to the average readings of PTC124 (a positive control) relative to DMSO (0% Activity). The concentration-effect curves were then classified based on curve quality (r2), response magnitude and degree of measured activity.
# Potency means the concentration at half of the fitted maximal effect.
Structure (SMILES),"activity change, negative = inhibition",Potency
CC(C)(C)NC(=O)[C@H]1CN(Cc2cccnc2)CCN1C[C@@H](O)C[C@@H](Cc1ccccc1)C(=O)N[C@H]1c2ccccc2C[C@H]1O,-1.02%,
CN1c2cc(O)c(N=NC(N)=O)cc2CC1S(=O)(=O)O (stereo not drawn),-8.25%,
CC[C@H]1CN2CCc3cc(OC)c(OC)cc3[C@H]2C[C@@H]1C[C@@H]1NCCc2cc(OC)c(OC)cc21,3.61%,
COc1c(N2C[C@@H]3CCCN[C@H]3C2)c(F)cc2c(=O)c(C(=O)O)cn(C3CC3)c12,,inactive
Nc1ccn([C@@H]2CS[C@H](CO)O2)c(=O)n1,,inactive
CC=CC1=C(C(=O)O)N2C(=O)[C@H](NC(=O)[C@H](N)c3ccc(O)cc3)[C@@H]2SC1,-5.95%,
C=C1C(=CC=C2CCC[C@]3(C)[C@@H]([C@H](C)C=C[C@H](C)C(C)C)CC[C@@H]23)C[C@@H](O)C[C@@H]1O,-7.67%,
Cc1nc2ccc(CN(C)c3ccc(C(=O)N[C@@H](CCC(=O)O)C(=O)O)s3)cc2c(=O)[nH]1,-5.77%,
O=C(O)CO.[NH2-].[NH2-].[Pt+2],0.0482%,
COc1cc(C(=O)NS(=O)(=O)c2ccccc2C)ccc1Cc1cn(C)c2ccc(NC(=O)OC3CCCC3)cc12,,16.1 µM (active)
CCC1=C[C@@H]2CN(C1)Cc1c([nH]c3ccccc13)[C@@](C(=O)OC)(c1cc3c(cc1OC)N(C)[C@@H]1[C@@](O)(C(=O)OC)[C@H](OC(C)=O)[C@]4(CC)C=CCN5CC[C@]31[C@@H]54)C2,3.14%,
COC(=O)C1=C(C)NC(C)=C(C(=O)OCCN2CCN(C(c3ccccc3)c3ccccc3)CC2)C1c1cccc([N+](=O)[O-])c1 (stereo not drawn),5.11%,
O=c1[nH]c(=O)n(C2CCCO2)cc1F (stereo not drawn),-1.25%,
CC(=O)SC[C@@H](C)C(=O)N1CCC[C@H]1C(=O)N[C@@H](Cc1ccccc1)C(=O)O,0.43%,
CC1(C)O[C@@H]2C[C@@H]3[C@H]4C[C@@H](F)C5=CC(=O)C=C[C@]5(C)[C@@]4(F)[C@@H](O)C[C@]3(C)[C@]2(C(=O)CO)O1,4.47%,
C[C@H]1C[C@@H]2[C@@H]([C@@H](O)C[C@@]3(C)[C@H]2CC[C@]3(O)C(=O)CO)[C@@]2(C)C=CC(=O)C=C12,7.7% [at 24.9 µM],
COC(=O)C[C@](O)(CCCC(C)(C)O)C(=O)O[C@@H]1C(OC)=C[C@]23CCCN2CCc2cc4c(cc2[C@H]13)OCO4,0.85%,
Nc1ccn([C@@H]2O[C@H](CO)[C@H](O)C2(F)F)c(=O)n1,5.09%,
